The record followed here is PubChem BioAssay AID1851 (National Center for Advancing Translational Sciences (NCATS), 2009).

Among all 16,000 compounds or so, about 5,800 (36%) were called active. Not shown: some 23% with an inconclusive outcome. The list shows a part of the results. Values without a mark were called inactive. Calls follow the shape of the dose curve; as a rule, active = well fitted curve in the direction sought with a large enough effect; inconclusive = small, poorly fitted or top-dose-only effect, or effect the other way; inactive = no such curve, though single readings can be large or run the other way.
% is scaled to controls: 0 for no effect and ±100 for the full control effect.

Sequence of Cytochrome P450 2C19 (Homo sapiens) (P33261 whole entry, looked up): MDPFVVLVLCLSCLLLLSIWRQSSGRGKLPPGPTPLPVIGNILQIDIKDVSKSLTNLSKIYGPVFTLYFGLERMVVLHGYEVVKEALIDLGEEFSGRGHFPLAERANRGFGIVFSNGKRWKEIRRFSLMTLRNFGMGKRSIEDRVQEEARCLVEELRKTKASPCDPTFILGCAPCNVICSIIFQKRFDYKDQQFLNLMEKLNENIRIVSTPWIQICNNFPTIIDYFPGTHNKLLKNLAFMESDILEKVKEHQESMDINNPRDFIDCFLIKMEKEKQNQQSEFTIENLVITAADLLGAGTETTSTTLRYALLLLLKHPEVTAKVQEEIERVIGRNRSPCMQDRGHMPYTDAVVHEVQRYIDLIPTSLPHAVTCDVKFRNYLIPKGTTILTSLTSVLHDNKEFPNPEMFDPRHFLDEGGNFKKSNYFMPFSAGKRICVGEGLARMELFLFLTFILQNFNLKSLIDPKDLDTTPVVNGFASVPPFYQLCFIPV

This test concerns the target Cytochrome P450 2C19 (Homo sapiens) (UniProt P33261). The test can be described thus: Cytochrome panel assay with activity outcomes. Conditions: recombinant CYP, pro-luciferin dealkylation, luminescence, p450-cyp2c19; series mostly up to 57.1 µM; activity, negative = inhibition: at the top concentration.
Consider `COc1cc2nc(N3CCN(C(=O)[C@@H]4CCCO4)CC3)nc(N)c2cc1OC`, for which the “activity, negative = inhibition” value was 20.7% [at 25.6 µM]. On the same count and under the same terms, the result for `C#CCCCO/N=C1/[C@H]2O[C@@H]2[C@@H](O)[C@H]2[C@H]1CCn1c(=O)n(C)c(=O)n12` reads -3.85% [at 11.4 µM]. Take `O=C(O)c1[nH]c2c([N+](=O)[O-])cc([N+](=O)[O-])cc2c1C(=O)O`: the activity, negative = inhibition was 39.2% [at 11.4 µM]. In the case of `O=C1CCCC2=C1C(c1ccc(OS(=O)(=O)c3ccc(Cl)cc3)cc1)C1=C(CCCC1=O)O2`, the half-maximal activity concentration (AC50) is 3.98 µM (active). Turning to `Cn1c(=O)n(-c2ccc(Cl)cc2)c(=O)c2c3c(sc21)COC(C)(C)C3`, the concentration at half-maximal activity (AC50) was 20 µM (active).

On to `CC1CCCC(n2c(=S)[nH]c3ccccc3c2=O)C1C` (stereo unspecified), for which the half-maximal activity concentration (AC50) is 0.1 µM (active). For the compound `O=C1CCCC=C1[C@@H](O)C1CCCCC1`, the activity, negative = inhibition was 19.2% [at 11.4 µM].

For the compound `COc1cc(/C=N/NC(=O)c2cccnc2)ccc1OC(=O)c1ccc2c(c1)OCO2`, the “activity, negative = inhibition” value is -16.9%. Turning to `O=C(Nc1cccc(F)c1)/C(=C\c1ccco1)NC(=O)c1cccs1`, the AC50 was 14.1 µM (active). In the case of `CCOc1cc(S(=O)(=O)N(Cc2ccccc2)Cc2ccccc2)c(OCC)cc1-n1cnnn1`, the concentration at half-maximal activity (AC50) is 11.2 µM (active). Turning to `O=C(Oc1ccccc1N1C(=O)C2CCCCC2C1=O)c1ccccc1` (stereo unspecified), the AC50 was 25.1 µM (active). On the same count and under the same terms, with `O=C(c1ccc(Cl)cc1)N1CCCC(c2ccccc2)=N1` the figure was 4.47 µM (active). As for `O=C(Nc1cc(C(=O)Nc2ccc(S(=O)(=O)O)cc2S(=O)(=O)O)cc(C(=O)Nc2ccc(S(=O)(=O)O)cc2S(=O)(=O)O)c1)Nc1cc(C(=O)Nc2ccc(S(=O)(=O)O)cc2S(=O)(=O)O)cc(C(=O)Nc2ccc(S(=O)(=O)O)cc2S(=O)(=O)O)c1`, the “activity, negative = inhibition” value is -25.4%. `COC(=O)[C@@]1(Cc2ccccc2)[C@H]2c3cc(C(=O)N4CCCC4)n(Cc4cc(F)cc5c4OCOC5)c3C[C@H]2CN1C(=O)c1ccccc1`: the AC50 is 0.251 µM (active). As to `CN(C)c1ncc2ncc(=O)n(CCC#N)c2n1`, the “activity, negative = inhibition” value is -36.6%. As to `Cc1ccccc1OC1C(=O)N(Cc2ccc3c(c2)OCO3)C1c1sccc1C` (stereo unspecified), the AC50 is 1.12 µM (active). Regarding `Cc1cccc(Nc2ccccc2C(=O)OCC(=O)NCc2ccco2)c1C`, the AC50 is 5.01 µM (active). `COC(=O)c1ccc(Oc2nc(N(C)C)nc(N3CCOCC3)n2)cc1`: the AC50 was 14.1 µM (active). Take `C[C@@H](C(=O)Nc1ccc2ccccc2c1)[C@@H]1C[C@@]1(C)[C@@H](N)c1ccccc1`: the “activity, negative = inhibition” value was -33.6%.

Regarding `S=C(S)NCCCn1ccnc1`, the activity, negative = inhibition was -30% [at 11.4 µM].

For `Cc1ccc(C(CC(=O)c2ccco2)SCCO)cc1` (stereo unspecified), the AC50 (commonly the concentration at which the activity in the assay is half-maximal) was 2.82 µM (active). On the same count and under the same terms, the result for `Cc1ccc(NC(=O)Nc2nc(-c3ccc(C)s3)cs2)cc1` reads 6.31 µM (active). Regarding `Cc1nn2c(C)nc3sc4c(c3c2nc1=O)CC(C)(C)OC4`, the “activity, negative = inhibition” value was -20.1%. Consider `CCN1C(=O)[C@H]2[C@H]3[C@H](O)[C@H](O)C/C(=N/OC[C@@H](O)COCc4ccco4)[C@H]3CC[C@@H]2C1=O`, for which the activity, negative = inhibition is -33.5% [at 11.4 µM]. Same read-out and setting: the result for `CC(=O)OC[C@@H]1O[C@@H](O/N=C2/C[C@@H](O)[C@@H](O)[C@@H]3[C@@H]4C(=O)N(C(C)(C)C)C(=O)[C@H]4CC[C@@H]23)[C@H](OC(C)=O)[C@H](OC(C)=O)[C@@H]1OC(C)=O` reads 11.3% [at 11.4 µM]. Take `COc1ccccc1CNc1ncncc1-c1ccccc1Cl`: the half-maximal activity concentration (AC50) is 1.26 µM (active).
